Screens as filed in PubChem.
This is a sample that favours compounds with a hit; in the whole collection about 32% have one here.
PostGolgi yeast: phenotypic screen on post-Golgi transport, primary screen; post-Golgi transport phenotypic cell assay; 98,000 tested, 0.9% active; inhibition, % at 10 µM;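 note: yeast cells grown in 1536-well plates; yeast grown about 18 h at 30C before absorbance read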
CYP2C9 activ: human CYP2C9 activators, primary screen, biochemical, luminescence | recombinant CYP2C9, luciferin-H conversion; stronger effect = higher value; factor 1 = untreated enzyme, 0 = blocked | activation factor at 5 µM | 96,000 tested, 1.4% active;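 active = activation factor of 2 or more for CYP2C9 at a 5 µM dose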;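 note: 0 = sulfaphenazole-blocked wells and 1 = vehicle-only wells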
CYP2C19 inh: blockers of cytochrome P450 2C19 activity – biochemical, luminescence, ADME assay, primary screen; P33261; CYP2C19 Supersomes, luciferin-H EGE luminescence, 30 min; inhibition, % at 5 µM; 96,000 tested, 21% active; AID 778, 2007;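 active = CYP2C19 inhibition above a set limit at 5 µM in the primary screen, cut at about 50% in these data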;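 note: plate controls were negative control wells for no effect and 2.5 mM tranylcypromine positive control for full effect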
Target sequence (P33261 whole entry, looked up): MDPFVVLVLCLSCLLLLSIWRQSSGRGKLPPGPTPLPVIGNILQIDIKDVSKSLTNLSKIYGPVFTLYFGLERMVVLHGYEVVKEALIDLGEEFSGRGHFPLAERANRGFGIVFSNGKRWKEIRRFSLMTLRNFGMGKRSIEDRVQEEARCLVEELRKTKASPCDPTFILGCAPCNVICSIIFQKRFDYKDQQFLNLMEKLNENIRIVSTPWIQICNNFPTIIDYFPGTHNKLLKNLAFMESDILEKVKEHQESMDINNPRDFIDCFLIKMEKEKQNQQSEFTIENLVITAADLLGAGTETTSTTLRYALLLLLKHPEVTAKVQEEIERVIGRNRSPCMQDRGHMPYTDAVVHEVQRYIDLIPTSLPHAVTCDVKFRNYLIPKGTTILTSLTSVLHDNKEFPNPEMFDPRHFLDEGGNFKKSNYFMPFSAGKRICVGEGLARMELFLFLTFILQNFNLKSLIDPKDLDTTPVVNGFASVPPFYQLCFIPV
CYP2C9 inh: blockers of cytochrome P450 2C9 activity – biochemical, luminescence, ADME assay, primary screen. P11712. CYP2C9 Supersomes, luciferin-H conversion. inhibition, % at 5 µM. 96,000 tested, 20% active. AID 777, 2007;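 active = blocking of liver enzyme CYP2C9 beyond about 50% at 5 µM, limit read from the data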
PostGolgi ctrl: growth inhibition of yeast control strain, primary screen, counter-screen for post-Golgi transport modulator project; efflux-deficient yeast background strain, growth absorbance A615, 16 h; AID 738, 2007; 98,000 tested, 5% active; inhibition, % at 10 µM
CYP2C19 activ: human CYP2C19 activators, primary screen, biochemical, luminescence | recombinant CYP2C19, luciferin-H EGE luminescence; stronger effect = higher value; 0 = fully inhibited enzyme, 1 = untreated enzyme | AID 1025, 2008 | 96,000 tested, under 10 active | activation factor at 5 µM | Cytochrome P450 2C19 (Homo sapiens), P33261;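 active = activation factor of at least 2 at 5 µM in the primary screen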;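 note: 0 = wells with 2.5 mM tranylcypromine and 1 = vehicle-only wells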
* hit, by the source's call; · = no result shown. Cut-off read from the data, not from the text of the source, unless noted: active = inhibition above about 30%; inactive = the rest.

SMILES	PostGolgi yeast	CYP2C9 activ	CYP2C19 inh	CYP2C9 inh	PostGolgi ctrl	CYP2C19 activ
COc1cc(C)c(Cl)c(C)c1S(=O)(=O)NCc1cccnc1	-1	0.8	50	16	11	0.5
CC1CN(C(=O)Cc2ccc(-c3ccccc3)cc2)CC(C)O1 (stereo not given)	0	0.4	58*	57*	4	0.4
O=C(CSc1ncnc2c1oc1ccccc12)Nc1cccc(C(F)(F)F)c1	1	1	-17	4	9	1.2
c1ccc2c(-c3nc(C4CCCCC4)no3)cc(-c3ccncc3)nc2c1	8	0.2	57*	80*	28	0.4
O=C(NCc1n[nH]c(=S)n1-c1ccccc1)c1ccc(S(=O)(=O)N2CCOCC2)cc1	0	1	0	-2	3	1
CCCCn1c(SCC(=O)N2CCCCC2)nc2cc(S(N)(=O)=O)ccc21	-3	0.8	9	24	25	0.9
O=S(=O)(NCC(c1cccnc1)N1CCN(c2ccc(F)cc2)CC1)c1ccc(F)cc1 (stereo not given)	90*	0.3	84*	72*	73*	0.2
O=C(CSc1oc(-c2cccs2)nc1S(=O)(=O)c1ccccc1)NC1CCCCC1	3	0.7	24	28	16	0.8
CCOc1ccc(C(=O)Nc2ccc(S(=O)(=O)N3CCOCC3)cc2)cc1OCC	-4	0.9	-7	9	20	1.1
CC(C)(C)OC(=O)NCCc1nnc(S(=O)(=O)Cc2ccc(Cl)cc2Cl)o1	8	0.2	77*	80*	13	0.2
CCOC(=O)c1ccc(NC(=O)C(CC)CC)cc1	2	0.9	55*	10	3	0.5
COC(=O)c1ccc(N2CCN(S(=O)(=O)c3ccccc3)CC2)c([N+](=O)[O-])c1	-6	0.7	13	31	6	0.9
COc1ccc(F)cc1S(=O)(=O)N1CC(C)CC(C)C1 (stereo not given)	10	0.8	65*	23	10	0.4
Cc1ccc(OCC(=O)Nc2ccc(-c3nc4ncccc4o3)cc2)c(C)c1	24	0.5	63*	46	6	0.4
Cc1nc(N2CCN(c3ccccc3)CC2)nc2c1C(=O)CCC2	11	1.3	1	-33	22	1
Cc1cc(C)cc(NC(=O)c2ccc(CSc3nnc(C)s3)cc2)c1	-4	2*	36	-98	-4	0.6
O=C(c1cc(S(=O)(=O)N2CCCCC2)c(Cl)cc1N1CCOCC1)N1CCOCC1	-1	0.8	1	18	4	1
Cc1ccc(OCCCC(=O)Nc2ccc3c(c2)OCO3)cc1	-4	0.8	5	15	7	1
COc1ccccc1NC(=O)CCN1CCN(Cc2ccccc2)CC1	4	0.4	24	57*	8	0.8
COc1ccc(-c2noc(CCC(=O)NCc3cccnc3)n2)cc1OC	-3	0.5	19	54*	6	0.8
N=c1c2c(-c3ccccc3)c(-c3ccccc3)n(Cc3ccco3)c2ncn1CCN1CCOCC1	52*	0.8	21	16	23	0.8
COc1ccccc1NC(=S)N(CCc1nc2cc(C)c(C)cc2[nH]1)Cc1cccnc1	6	1.8	19	-82	14	0.8
C=CCN1CCN(C(c2ccccc2)c2nnnn2CCC(C)C)CC1 (stereo not given)	-11	1	43	-2	2	0.6
COc1cc(C(=O)NCCCNc2nc3cc(C)cc(C)c3cc2C#N)cc(OC)c1OC	7	0.5	57*	50	1	0.4
COC(=O)C1=C(C)NC(=O)/C1=C\c1cc(C)n(-c2cccc(C)c2)c1C	5	0.2	79*	84*	13	0.2
SMILES	PostGolgi yeast	CYP2C9 activ	CYP2C19 inh	CYP2C9 inh	PostGolgi ctrl	CYP2C19 activ
O=C(NCC1OCCc2ccccc21)c1ccco1 (stereo not given)	12	1	16	3	-9	0.8
CCOC(=O)C1C(=O)NC(N2CCCCC2)=NC1c1ccco1 (stereo not given)	2	1.1	-22	-11	2	1.2
CCCNC(=O)c1ccccc1NC(=O)C1COc2ccccc2O1 (stereo not given)	-2	0.7	59*	31	19	0.4
CC(=O)C(Cc1cnc(Cl)s1)(Cc1cnc(Cl)s1)C(C)=O	-1	0.9	69*	11	17	0.3
Cc1[nH]c2ccc(F)cc2c(=O)c1SC(F)(F)C(F)F	-20	1	23	-3	3	0.8
O=C1CC(c2ccc(Cl)c(Cl)c2)CC(O)=C1C=NCCN1CCNCC1 (stereo not given)	14	0.8	23	20	37*	0.8
Cc1sc2ncnc(NCC3(N4CCOCC4)CCCCC3)c2c1C	32*	0.4	30	60*	33*	0.7
CC(=O)Oc1ccc(C(=O)Nc2cc(C)ccc2NC(=O)COc2ccccc2)cc1	-1	0.4	11	58*	1	0.9
O=C(NC1CCCC1)C(c1ccc(Cl)cc1)N1CCOCC1 (stereo not given)	-1	0.8	16	24	-3	0.8
O=C(CSc1nnc2ccccn12)Nc1ncc(Cl)cc1Cl	-2	1.1	-1	-7	1	1
CCOC(=O)c1nnn(-c2nc(OC)nc(N3CCCCC3)n2)c1-c1ccccc1	9	0.4	80*	56*	20	0.2
CC(C)NC(=O)C(Sc1ccccc1)c1ccccc1 (stereo not given)	0	0.4	96*	62*	4	0
CNC(=O)NC(=O)CSc1ncc(C(F)(F)F)cc1Cl	-3	1.2	1	-21	8	1
COc1cccc(C(=O)CN2C(=O)C(C)(C)Oc3ccc(C(=O)N4CCCCCC4)cc32)c1	-9	0.3	18	67*	18	0.8
CCOC(=O)c1nnc(-c2ccc(C)cc2)nc1Oc1ccc(Cl)cc1Cl	12	0.6	33	39	35*	0.7
CCOc1cc(/C=N/O)cc(Br)c1OCc1ccc(Cl)cc1	4	0.9	4	7	37*	1
CCOC(=O)CSc1nc(N)cc(=O)[nH]1	3	1	1	1	16	1
O=C(CN1CCOCCOCCOCC1)Nc1ccccc1	-4	1.1	-1	-14	1	1
CCNC(=O)n1nccc1C(C)Oc1cccc(C(F)(F)F)c1 (stereo not given)	-5	0.7	56*	26	35*	0.4
C=CCn1c(N)cc(=O)nc1SCC(=O)NC(C)c1ccccc1 (stereo not given)	2	1.2	52*	-16	0	0.5
